# Data published in the supplement of paper PMC11001985.
# Values without a mark were called inactive.
# Compound: C#CCNC(=O)CCSSCCC(=O)NCCc1ccc(C=O)c(C=O)c1
# Experiment: lysine labeling ratio R10:1 (500 µM / 50 µM probe), SILAC-ABPP in living cells; higher = lower intrinsic lysine reactivity toward the probe, active = 2 or less
# Details: HeLa; probe concentrations 500 vs 50 µM
# How it was run: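 Measurements came from LC-MS/MS on a TIMS-TOF Pro of mixed SILAC light and heavy HeLa lysates after click to biotin-azide, trypsin digestion, neutravidin capture, DTT release and alkylation. Before lysis, the living cells sat in PBS at room temperature with 50 µM or 500 µM of an alkyne-tagged, disulfide-linked lysine probe, and labels were swapped forward and reverse. R per lysine is the median across both swap directions of the filtered median high-probe/low-probe MS1 peptide ratio. The cap is 20.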
# Sequence of UniProt Q9H307 (Q9H307 whole entry): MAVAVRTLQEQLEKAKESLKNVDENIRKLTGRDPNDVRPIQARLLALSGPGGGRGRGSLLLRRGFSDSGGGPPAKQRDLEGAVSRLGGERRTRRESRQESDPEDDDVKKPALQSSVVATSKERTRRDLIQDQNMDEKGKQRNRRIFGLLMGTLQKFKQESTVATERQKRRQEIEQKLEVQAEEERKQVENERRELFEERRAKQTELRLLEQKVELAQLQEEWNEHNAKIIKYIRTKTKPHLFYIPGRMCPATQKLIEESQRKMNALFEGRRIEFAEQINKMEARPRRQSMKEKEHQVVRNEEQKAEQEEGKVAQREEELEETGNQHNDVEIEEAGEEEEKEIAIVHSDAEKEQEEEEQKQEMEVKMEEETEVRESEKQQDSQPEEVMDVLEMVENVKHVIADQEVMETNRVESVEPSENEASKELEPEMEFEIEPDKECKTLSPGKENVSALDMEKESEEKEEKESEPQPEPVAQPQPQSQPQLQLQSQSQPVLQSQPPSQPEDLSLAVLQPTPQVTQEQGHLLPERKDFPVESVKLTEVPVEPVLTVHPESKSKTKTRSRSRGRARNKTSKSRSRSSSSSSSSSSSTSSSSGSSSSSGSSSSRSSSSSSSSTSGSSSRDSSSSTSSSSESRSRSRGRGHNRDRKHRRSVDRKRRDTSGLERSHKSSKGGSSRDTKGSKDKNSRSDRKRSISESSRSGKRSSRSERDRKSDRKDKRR
# Sequence of UniProt Q9NZV1 (Q9NZV1 whole entry): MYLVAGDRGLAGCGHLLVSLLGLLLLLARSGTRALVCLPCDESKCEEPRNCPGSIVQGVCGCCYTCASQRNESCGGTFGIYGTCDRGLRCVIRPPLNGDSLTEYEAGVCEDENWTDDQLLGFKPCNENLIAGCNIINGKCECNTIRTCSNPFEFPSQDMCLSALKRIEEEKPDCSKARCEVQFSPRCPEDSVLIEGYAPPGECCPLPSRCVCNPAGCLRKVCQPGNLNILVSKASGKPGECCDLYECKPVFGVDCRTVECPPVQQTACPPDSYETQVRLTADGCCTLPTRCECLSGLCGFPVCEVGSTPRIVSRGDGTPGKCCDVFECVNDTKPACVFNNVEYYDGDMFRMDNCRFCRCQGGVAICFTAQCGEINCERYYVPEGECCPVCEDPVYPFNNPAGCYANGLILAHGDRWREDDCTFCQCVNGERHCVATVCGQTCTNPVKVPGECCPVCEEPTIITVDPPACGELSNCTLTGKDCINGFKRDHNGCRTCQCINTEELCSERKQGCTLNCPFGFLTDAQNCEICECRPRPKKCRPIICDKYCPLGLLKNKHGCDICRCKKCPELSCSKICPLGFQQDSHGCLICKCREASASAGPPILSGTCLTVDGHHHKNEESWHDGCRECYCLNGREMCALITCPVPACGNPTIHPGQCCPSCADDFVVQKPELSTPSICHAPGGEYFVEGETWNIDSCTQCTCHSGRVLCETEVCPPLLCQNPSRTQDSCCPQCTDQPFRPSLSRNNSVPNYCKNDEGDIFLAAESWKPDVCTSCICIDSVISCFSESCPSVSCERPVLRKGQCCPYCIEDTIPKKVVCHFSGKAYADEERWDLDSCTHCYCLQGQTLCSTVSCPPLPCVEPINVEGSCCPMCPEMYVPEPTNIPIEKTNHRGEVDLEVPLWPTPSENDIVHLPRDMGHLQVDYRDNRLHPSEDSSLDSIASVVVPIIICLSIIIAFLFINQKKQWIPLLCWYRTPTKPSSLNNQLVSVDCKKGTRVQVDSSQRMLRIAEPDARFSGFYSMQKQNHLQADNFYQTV
# Sequence of UniProt P08069 (P08069 whole entry, looked up): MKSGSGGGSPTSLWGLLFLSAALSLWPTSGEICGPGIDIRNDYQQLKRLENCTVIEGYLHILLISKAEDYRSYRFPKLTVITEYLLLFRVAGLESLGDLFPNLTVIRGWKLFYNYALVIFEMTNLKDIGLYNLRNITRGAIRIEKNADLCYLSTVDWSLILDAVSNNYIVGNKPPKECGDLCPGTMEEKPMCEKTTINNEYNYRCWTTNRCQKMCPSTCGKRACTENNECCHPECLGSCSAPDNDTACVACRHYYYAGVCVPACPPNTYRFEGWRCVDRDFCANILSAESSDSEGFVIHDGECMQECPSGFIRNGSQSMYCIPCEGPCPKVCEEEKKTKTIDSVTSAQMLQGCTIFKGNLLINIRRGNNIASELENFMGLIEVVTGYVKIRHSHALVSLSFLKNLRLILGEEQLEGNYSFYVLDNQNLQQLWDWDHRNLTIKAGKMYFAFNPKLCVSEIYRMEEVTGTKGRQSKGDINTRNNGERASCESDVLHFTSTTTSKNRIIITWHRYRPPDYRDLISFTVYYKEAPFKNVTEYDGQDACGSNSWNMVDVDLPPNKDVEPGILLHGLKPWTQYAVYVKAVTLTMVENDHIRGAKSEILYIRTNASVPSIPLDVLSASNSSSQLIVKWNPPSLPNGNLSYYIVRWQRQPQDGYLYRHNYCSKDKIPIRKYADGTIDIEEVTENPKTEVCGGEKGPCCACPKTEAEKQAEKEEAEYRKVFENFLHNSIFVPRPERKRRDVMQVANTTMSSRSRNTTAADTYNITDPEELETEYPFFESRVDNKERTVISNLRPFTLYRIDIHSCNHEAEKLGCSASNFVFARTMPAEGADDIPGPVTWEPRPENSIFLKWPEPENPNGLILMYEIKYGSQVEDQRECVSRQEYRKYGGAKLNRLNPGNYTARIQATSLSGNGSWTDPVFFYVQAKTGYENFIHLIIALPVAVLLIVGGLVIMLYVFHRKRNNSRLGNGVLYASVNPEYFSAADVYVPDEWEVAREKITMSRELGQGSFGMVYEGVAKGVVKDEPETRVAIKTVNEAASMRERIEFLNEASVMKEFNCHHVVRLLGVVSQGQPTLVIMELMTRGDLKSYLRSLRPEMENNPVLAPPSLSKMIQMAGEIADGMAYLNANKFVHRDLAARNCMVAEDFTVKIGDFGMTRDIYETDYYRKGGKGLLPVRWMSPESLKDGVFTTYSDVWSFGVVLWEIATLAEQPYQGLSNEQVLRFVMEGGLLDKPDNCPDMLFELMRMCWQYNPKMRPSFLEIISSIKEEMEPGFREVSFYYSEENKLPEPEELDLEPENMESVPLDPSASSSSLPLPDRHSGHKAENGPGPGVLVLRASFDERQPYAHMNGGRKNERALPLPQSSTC
# Sequence of UniProt Q04837 (Q04837 whole entry): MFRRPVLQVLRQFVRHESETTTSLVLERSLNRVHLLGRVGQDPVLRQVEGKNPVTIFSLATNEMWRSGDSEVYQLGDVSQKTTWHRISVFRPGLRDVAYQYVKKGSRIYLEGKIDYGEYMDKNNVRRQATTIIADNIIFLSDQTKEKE
# Sequence of UniProt P14866 (P14866 whole entry): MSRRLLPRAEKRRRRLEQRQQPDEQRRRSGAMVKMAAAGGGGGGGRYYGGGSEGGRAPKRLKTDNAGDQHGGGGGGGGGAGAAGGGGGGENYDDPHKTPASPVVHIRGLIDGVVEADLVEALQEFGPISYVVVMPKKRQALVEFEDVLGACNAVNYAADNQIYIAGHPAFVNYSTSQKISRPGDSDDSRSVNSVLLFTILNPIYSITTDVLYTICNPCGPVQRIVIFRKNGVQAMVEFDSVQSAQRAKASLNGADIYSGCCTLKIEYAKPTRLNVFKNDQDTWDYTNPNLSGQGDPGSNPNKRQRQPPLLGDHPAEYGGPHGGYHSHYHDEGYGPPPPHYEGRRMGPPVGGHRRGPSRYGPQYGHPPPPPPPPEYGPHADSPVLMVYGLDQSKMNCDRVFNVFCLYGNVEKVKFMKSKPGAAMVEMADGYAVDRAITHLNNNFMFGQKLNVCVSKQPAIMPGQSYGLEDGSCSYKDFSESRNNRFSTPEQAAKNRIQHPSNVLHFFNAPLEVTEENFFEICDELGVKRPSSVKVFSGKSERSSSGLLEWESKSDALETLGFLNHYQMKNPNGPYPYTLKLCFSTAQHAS
# Sequence of UniProt Q9NX63 (Q9NX63 whole entry): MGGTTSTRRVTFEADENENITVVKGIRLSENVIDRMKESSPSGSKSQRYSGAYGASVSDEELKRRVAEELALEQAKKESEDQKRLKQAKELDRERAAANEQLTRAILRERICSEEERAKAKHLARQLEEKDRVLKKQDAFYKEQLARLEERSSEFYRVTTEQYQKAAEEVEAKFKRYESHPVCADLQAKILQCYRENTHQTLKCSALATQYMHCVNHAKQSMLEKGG
# Sequence of UniProt P16422 (P16422 whole entry): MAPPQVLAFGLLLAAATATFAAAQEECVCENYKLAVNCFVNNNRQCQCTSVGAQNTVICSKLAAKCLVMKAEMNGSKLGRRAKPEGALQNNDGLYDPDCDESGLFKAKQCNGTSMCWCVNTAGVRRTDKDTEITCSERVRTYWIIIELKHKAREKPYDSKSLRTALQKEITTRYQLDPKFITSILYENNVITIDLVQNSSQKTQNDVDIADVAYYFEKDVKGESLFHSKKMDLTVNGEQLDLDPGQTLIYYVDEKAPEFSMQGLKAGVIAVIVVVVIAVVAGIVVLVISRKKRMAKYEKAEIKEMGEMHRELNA
# Sequence of UniProt P11021 (P11021 whole entry): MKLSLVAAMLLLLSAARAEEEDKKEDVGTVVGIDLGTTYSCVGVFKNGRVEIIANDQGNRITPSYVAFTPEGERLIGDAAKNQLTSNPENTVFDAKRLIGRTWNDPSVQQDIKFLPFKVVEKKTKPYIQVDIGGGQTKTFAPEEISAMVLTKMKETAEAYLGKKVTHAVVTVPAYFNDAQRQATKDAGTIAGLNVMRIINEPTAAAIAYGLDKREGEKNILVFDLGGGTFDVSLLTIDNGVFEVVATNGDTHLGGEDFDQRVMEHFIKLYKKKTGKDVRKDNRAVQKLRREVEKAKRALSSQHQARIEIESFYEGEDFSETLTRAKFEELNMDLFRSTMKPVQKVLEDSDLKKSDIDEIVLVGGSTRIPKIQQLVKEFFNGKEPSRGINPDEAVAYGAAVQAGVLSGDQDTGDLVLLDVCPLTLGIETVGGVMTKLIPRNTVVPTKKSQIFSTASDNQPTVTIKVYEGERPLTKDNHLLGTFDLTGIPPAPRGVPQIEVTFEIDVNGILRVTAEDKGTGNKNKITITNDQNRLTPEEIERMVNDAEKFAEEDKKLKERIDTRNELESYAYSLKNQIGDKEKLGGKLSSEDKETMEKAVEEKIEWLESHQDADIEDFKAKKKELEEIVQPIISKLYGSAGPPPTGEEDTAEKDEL
row,Target,lysine labeling ratio R10:1
1,MSN (lysine site: K63) (UniProt P26038),1.1 (active)
2,PLXNA1 (lysine site: K868) (UniProt Q9UIW2),1.37 (active)
3,PNN (lysine site: K262) (UniProt Q9H307),1.08 (active)
4,TLN1 (lysine site: K428) (UniProt Q9Y490),2.34
5,UniProt Q15149 (lysine site: K300),2.94
6,EPCAM (lysine site: K160) (UniProt P16422),2.33
7,UniProt O60462 (lysine site: K547),4.2
8,UniProt Q9UHN6 (lysine site: K278),3.15
9,SERBP1 (lysine site: K72) (UniProt Q8NC51),1.17 (active)
10,GALNT7 (lysine site: K624) (UniProt Q86SF2),1.81 (active)
11,CRIM1 (lysine site: K171) (UniProt Q9NZV1),2.01
12,ITGA6 (lysine site: K680) (UniProt P23229),2.82
13,ENG (lysine site: K402) (UniProt P17813),2.25
14,PNN (lysine site: K202) (UniProt Q9H307),3
15,UniProt P22413 (lysine site: K448),0.527 (active)
16,UniProt Q9NYQ6 (lysine site: K1830),0.925 (active)
17,VAPA (lysine site: K211) (UniProt Q9P0L0),4.3
18,SPTAN1 (lysine site: K1432) (UniProt Q13813),0.77 (active)
19,RBMX (lysine site: K163) (UniProt P38159),3.88
20,ASPH (lysine site: K110) (UniProt Q12797),4.5

row,Target,lysine labeling ratio R10:1
1,CRIM1 (lysine site: K176) (UniProt Q9NZV1),2.01
2,KRT18 (lysine site: K111) (UniProt P05783),14.4
3,EGFR (lysine site: K328) (UniProt P00533),3.46
4,IGF1R (lysine site: K667) (UniProt P08069),1.28 (active)
5,IARS (lysine site: K641) (UniProt P41252),1.71 (active)
6,ITGA1 (lysine site: K563) (UniProt P56199),5.65
7,CHCHD3 (lysine site: K89) (UniProt Q9NX63),0.99 (active)
8,TFRC (lysine site: K128) (UniProt P02786),6.74
9,SSBP1 (lysine site: K81) (UniProt Q04837),4.93
10,L1CAM (lysine site: K119) (UniProt P32004),3.56
11,TGFBR3 (lysine site: K686) (UniProt Q03167),1.81 (active)
12,HNRNPL (lysine site: K538) (UniProt P14866),1.29 (active)
13,HSPA5 (lysine site: K523) (UniProt P11021),3.39
14,HMGN2 (lysine site: K16) (UniProt P05204),1.78 (active)
15,CCT2 (lysine site: K230) (UniProt P78371),3.3
16,SUB1 (lysine site: K97) (UniProt P53999),6.03
17,TKT (lysine site: K283) (UniProt P29401),7.35
18,IGF1R (lysine site: K221) (UniProt P08069),1.51 (active)
19,SFN (lysine site: K49) (UniProt P31947),5.33
20,EPHA2 (lysine site: K476) (UniProt P29317),3.45
